Results taken from publication PMC13494018.

B1: design_599_7ce25d4d-e004-4b84-a16f-baf856d943ab_1137_dldesign_0_cycle1_af2pred (protein)
chain: GAAAAAAAQEARQAIAEAEFAAAKGDPAAEAALEKAAAAAEKAAAADPEVGAKVKALVDKARAKVAAAKAA
B2: design_599_7ce25d4d-e004-4b84-a16f-baf856d943ab_1912_dldesign_0_cycle1_af2pred (protein)
chain: MEKLKELLEKTKELAKKGVEYAKKGDEEKARKYMLEARKYAEEAKKLDPEAGKEAAKIIQEAYEEMAEARFEVN
B3: design_599_7ce25d4d-e004-4b84-a16f-baf856d943ab_1823_dldesign_0_cycle1_af2pred (protein)
chain: NISEENKKLAAAEQAKFTAEAAIKKVKATTPEEAKKVAEEAIKRLEKLGKVGEEAAKVAKEEIAKLKATAEKVAA
B4: design_600_24101276-ad9d-4944-b73e-53bb160363ad_591_dldesign_0_cycle1_af2pred (protein)
chain: AEAEYKKAKELLKKAKEALKKNPEEALKLAKEAVEAAKKAAEADPSLAPELGKYAQEALQIISEARFKIS
B5: design_599_7ce25d4d-e004-4b84-a16f-baf856d943ab_1749_dldesign_0_cycle1_af2pred (protein)
chain: MEKEEELKYGEELLKKAREEAKKKIEKAAKEGKIAEGAQEAIQVINEYSFEAAKKAKKEEVKKKIWEKGKEIKKEVVERAKELVKEQE
B6: design_599_7ce25d4d-e004-4b84-a16f-baf856d943ab_1147_dldesign_0_cycle1_af2pred (protein)
chain: DAEKLMKKAKEYAELAKQAKEKGTPSSAQVAEFHAEIAEELAKKAEELDPKYKKEAEEIKKIAKEAKAVGEKADEEILKKIK
B7: design_600_24101276-ad9d-4944-b73e-53bb160363ad_358_dldesign_0_cycle1_af2pred (protein)
chain: DALAAGIVAAMREDPARGAAAARNAALQYEDDPAAYEAVKAAALAAAAADPAVAAALAAAFDAAAKEVSA
B8: design_599_7ce25d4d-e004-4b84-a16f-baf856d943ab_1164_dldesign_0_cycle1_af2pred (protein)
chain: GKEEAYKKAKEAAEKALEKAEKALKLAKEGKIEEAAKELAEAQELRAEAEFYANKSDKEKKEELLKLIEEAKKKIKEARKVAKEKA
B9: design_599_7ce25d4d-e004-4b84-a16f-baf856d943ab_1788_dldesign_0_cycle1_af2pred (protein)
chain: MEEERREEGRRLAEELVEKAKKAKELAKSGEKIEEAKKLLKEAREEAKKAAKAGLLTPEELKEVADAIHEAYEAIAEGEAKK
B10: design_600_24101276-ad9d-4944-b73e-53bb160363ad_551_dldesign_0_cycle1_af2pred (protein)
chain: GSSAANALADAQRKALKELQAVGKEAEKVSPEAAKKAAEYRDKLLDGETVEEVEAVKEEGLKEVTAMIEKAKAA
B11: design_599_7ce25d4d-e004-4b84-a16f-baf856d943ab_1363_dldesign_0_cycle1_af2pred (protein)
chain: GEAEKAARYLKLAEELAAEVKKNYDNAEKLKEIAREAREAAKEAPESVKPVLAKVAQDAYEARAEAERNASLN
B12: design_599_7ce25d4d-e004-4b84-a16f-baf856d943ab_1925_dldesign_0_cycle1_af2pred (protein)
chain: AQAVLDEAKKAADKAIALANQAIALAKTDLAAGKAKMEEALEELTEADYLADKAAKAGATEEAKKVRDKAKAAIDAARATIKAA
B13: design_600_24101276-ad9d-4944-b73e-53bb160363ad_105_dldesign_0_cycle1_af2pred (protein)
chain: GEEEEKKKKAVEKAKKALEQTKKAADKGTALDPSAKPEFDKIVKEAEKELKKAEEGDAETAKKAAKEAIEEAHKAYELRAEVEAKAIR
B14: design_600_24101276-ad9d-4944-b73e-53bb160363ad_146_dldesign_0_cycle1_af2pred (protein)
chain: SKIYKLYGELTVEILKEKAEEAVELAKEGKAEEAKKYLKEAYERAKARAERLKEIDPEAGKEALKAVEKTYKEYEKELEKAIKEN
B15: design_599_7ce25d4d-e004-4b84-a16f-baf856d943ab_1590_dldesign_0_cycle1_af2pred (protein)
chain: MEEAVKKVKELGKEALKRIEEAGKGTPEELEKKSAEVAKEFDAKVEELASKSSPEAAKAILEEAAKARKEMQETYKKALEQAKKNA
B16: design_600_24101276-ad9d-4944-b73e-53bb160363ad_124_dldesign_0_cycle1_af2pred (protein)
chain: NEMKKKAEELQKKARKLREVVKKGPKDAAEAKKAAEEAKKVAEEAEKAIEEDPSADPKTIAKLQRAAFSAEAAAKQLEKWL
B17: design_599_7ce25d4d-e004-4b84-a16f-baf856d943ab_1731_dldesign_0_cycle1_af2pred (protein)
chain: AAADAKKIQALREKVAEAAALAKDPKTAAEAAKIAKATAKEAKEAAKAATDPAAKKAFAKVAEKAKAVAEEAEKIAKA
B18: design_599_7ce25d4d-e004-4b84-a16f-baf856d943ab_1942_dldesign_0_cycle1_af2pred (protein)
chain: KEEIKKIAEEAIEKAENAKTKEQAAEAAKLAAEALKKVGAEKAAKRAEEVAKKAKEGSDSEVPELSKETLILAEQVLFAV
B19: design_600_24101276-ad9d-4944-b73e-53bb160363ad_413_dldesign_0_cycle1_af2pred (protein)
chain: ITPEEAKKLMENIAEAAKDMATWNPAAAETIAKSATKRMESIGKKAGIEEEAKKYSEEVKKFAKEVKEKS
B20: design_599_7ce25d4d-e004-4b84-a16f-baf856d943ab_1969_dldesign_0_cycle1_af2pred (protein)
chain: MKVEEEVKKTKKVAEEAIKRAEEERKKASPELKEETEEVIKKAKEYMEKAEKAVKEGDYEKAKEYAKKMATYASELIALVNAIKH
B21: design_599_7ce25d4d-e004-4b84-a16f-baf856d943ab_1596_dldesign_0_cycle1_af2pred (protein)
chain: DEEIKKKAEELKKKAEELEKEAETANAEELKKLAEEAIKLASKAAQLAEYAPKELAPYAEEVENYVSDIAVKAIQKRREVEEKEKKE
B22: design_599_7ce25d4d-e004-4b84-a16f-baf856d943ab_2019_dldesign_0_cycle1_af2pred (protein)
chain: GEELREKLLKEAEEAVKAAAADVPEMKDRLLAQMEKAKAAPLSKAPTELARLGSLLMAAAFATGSKTAEEAAEIAADAALKLK
B23: design_599_7ce25d4d-e004-4b84-a16f-baf856d943ab_1357_dldesign_0_cycle1_af2pred (protein)
chain: EEEERRREERAREAREAAEEAKALAEKVKANPKATQEEIDKLNQLALQAEVAEEAIREGYAVEAAERRAREALEEAKKIAEEAEKKAA
B24: design_599_7ce25d4d-e004-4b84-a16f-baf856d943ab_1149_dldesign_0_cycle1_af2pred (protein)
chain: DVLEKMKELVKEIIEAASKLSPDIAKIFEAAGKVALKKYEEDPEAGIKGAQKLAAVGARVALPDKEAAERLKELAKEVA
B25: design_599_7ce25d4d-e004-4b84-a16f-baf856d943ab_2071_dldesign_0_cycle1_af2pred (protein)
chain: GKAKEIAKKGAEELGKALGEEAKVDADIAAEQAEMQPTPELMAEAFKRGAKRIGEKTGKLEKAEEVAKKTVKAIKE
B26: design_599_7ce25d4d-e004-4b84-a16f-baf856d943ab_1610_dldesign_0_cycle1_af2pred (protein)
chain: DLKEKAKKGIELAKELIEKAKELKKKGDIIGAIAYAERAIHAAEAALKIAKKADPELAKEAKKVLEEAKKELEKIEKE
B27: design_600_24101276-ad9d-4944-b73e-53bb160363ad_768_dldesign_0_cycle1_af2pred (protein)
chain: AEDLKKAIEKIKKEVGEEAAKLVGEALKAKQAAADDPSLAETQLKKVEELEKEAKKLDPKAAKLVSKIKKVVKRMVEN
B28: design_599_7ce25d4d-e004-4b84-a16f-baf856d943ab_1383_dldesign_0_cycle1_af2pred (protein)
chain: SEEEKKKKYEEAKKKMEKAGEEALKNVEDGAVVMDALATMREAVHEAEKLSPEYGKEARKLLEKYREEIKKKREEVEKKKAEEEKK
B29: design_599_7ce25d4d-e004-4b84-a16f-baf856d943ab_1166_dldesign_0_cycle1_af2pred (protein)
chain: AEELYEKAKKLLTEAIFGLADGTINEEEALKAIEEGRKAAEELKKLGDEEKAEELERGVRALEDMIEDIRKAE
B30: design_599_7ce25d4d-e004-4b84-a16f-baf856d943ab_2004_dldesign_0_cycle1_af2pred (protein)
chain: DARKKAAELFKEAGKLATEAAKASPEEGKKLAEEAVAKVKEAAKVLGRERIGENFIKQIVAGRKSREIAGYQLEARADAIAA
B31: design_599_7ce25d4d-e004-4b84-a16f-baf856d943ab_2060_dldesign_0_cycle1_af2pred (protein)
chain: SSLDKKIAEEALKTAREGRKKVEELVKAGKYEEALALAKELREKMLKVYEELVKEGGTIEGIQAAFSAAMLMESAESYAKTKLEAAK
B32: design_599_7ce25d4d-e004-4b84-a16f-baf856d943ab_2233_dldesign_0_cycle1_af2pred (protein)
chain: SLVANIGQDIRSEAIAKAKLGGAEGAKEGAELAREAAVAFRKLGEASTPELKELAEKAAEIMERVSERLEEEAKRKAA
B33: design_599_7ce25d4d-e004-4b84-a16f-baf856d943ab_2014_dldesign_0_cycle1_af2pred (protein)
chain: AELKAKAAIARVEFQAENIIEAGKKNGKEAEKIVKAAEETVKKAKEEIEKDPERAWEIAEKYIRELQEKARELIEKA
B34: design_599_7ce25d4d-e004-4b84-a16f-baf856d943ab_1182_dldesign_0_cycle1_af2pred (protein)
chain: AAVEAALAAAEAEFDRAAAFARGAAAAAVKNPKTKAFGEEALKKLDALKAEVAAAKADPEAALKAAKAAAAEAEAIMDEALEANAKA
B35: design_599_7ce25d4d-e004-4b84-a16f-baf856d943ab_1658_dldesign_0_cycle1_af2pred (protein)
chain: EEIQKKNNFLAYAEAAIHAAEAIAKNSDEKTGKALKEEAKKVKEHEDDKEEAIKHLEKAAKIAAGHPGAPILQKRVAKAKAAA
B36: design_599_7ce25d4d-e004-4b84-a16f-baf856d943ab_1672_dldesign_0_cycle1_af2pred (protein)
chain: TPSPELAAKITAATDEILELADKNIEEGGENLDEVEKTATEKGKELGMTKLANALIKSAKIGVELQKKTK
B37: design_599_7ce25d4d-e004-4b84-a16f-baf856d943ab_2320_dldesign_0_cycle1_af2pred (protein)
chain: SVKSRAESAYVTAAARHAKEKAAADPAYAELYGKVLFGFYDTLDDPSAAEETYALDPELAPKLLEEMEKVGKAAADAELAK
B38: design_599_7ce25d4d-e004-4b84-a16f-baf856d943ab_1476_dldesign_0_cycle1_af2pred (protein)
chain: GEELEKLKKRAEKLLEEGKKKAKEDPEEGRKVAKEIRAEGKAHPEGKEAFAKAAAEVYQYIAEEEQKERLKKN

target: VTCN1, Q7Z7D3
Sequence (Q7Z7D3 whole entry): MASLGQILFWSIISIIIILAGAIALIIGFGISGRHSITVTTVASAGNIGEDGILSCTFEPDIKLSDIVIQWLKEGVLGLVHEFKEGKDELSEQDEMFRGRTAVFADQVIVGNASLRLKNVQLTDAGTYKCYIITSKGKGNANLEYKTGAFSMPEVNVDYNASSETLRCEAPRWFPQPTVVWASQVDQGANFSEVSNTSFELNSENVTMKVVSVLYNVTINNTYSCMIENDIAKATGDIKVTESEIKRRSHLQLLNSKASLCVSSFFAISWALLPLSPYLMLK

Binding in a display sort, inactive:
B1 not found
B2 not found
B3 not found
B4 not found
B5 not found
B6 not found
B7 not found
B8 not found
B9 not found
B10 not found
B11 not found
B12 not found
B13 not found
B14 not found
B15 not found
B16 not found
B17 not found
B18 not found
B19 not found
B20 not found
B21 not found
B22 not found
B23 not found
B24 not found
B25 not found
B26 not found
B27 not found
B28 not found
B29 not found
B30 not found
B31 not found
B32 not found
B33 not found
B34 not found
B35 not found
B36 not found
B37 not found
B38 not found
